Consider 49 molecules from PubChem BioAssay AID2685 (National Center for Advancing Translational Sciences (NCATS), 2010).

Each structure is given as a SMILES string. Out of some 320,000 compounds screened, about 2,100 (0.66%) were called active. Not shown: some 53% with an inconclusive outcome. Calls follow the shape of the dose curve; as a rule, active = well fitted inhibition curve with a large enough effect in the signal ratio, with a control signal flat (not every such curve was filed as active); inconclusive = small, poorly fitted or top-dose-only effect, or effect the other way, or a change in a side signal; inactive = flat fitted curve, though single readings scatter; the % refers to the signal ratio. This excerpt belongs to a sample that is enriched for actives.
Potency is read from the fitted curve at half-maximal effect.

The nature of the assay: qHTS Assay for Lipid Storage Modulators in Drosophila S3 Cells.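 As to cell number change: cells counted by Cell Tracker Red CMTPX staining in the red channel.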 As to lipid storage change, negative = inhibition: % is scaled to controls: 0 for no effect and ±100 for the full control effect. The following applies: BODIPY lipid droplet fluorescence, 18-24 h, cells fed with added oleic acid; cell number change: measured here: cell count max response; series mostly up to 46.1 µM; lipid storage change, negative = inhibition: at the top concentration. The gist of the method:
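Laser-scanning cytometry quantifies lipid droplet accumulation (500–530 nm total intensity; droplet/cell object ratio) in oleic acid-fed (400 uM added) Drosophila S3 cells treated with a concentration series. 20 uM Triacsin C defined 100% inhibition.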
For orientation: In qHTS, concentration-response curves come from the screen itself.
`CCCC(=O)Oc1c(S(=O)(=O)c2ccc(C)cc2)c(C)nn1C(C)(C)C`: the “lipid storage change, negative = inhibition” value is -0.57% (inactive) and the cell number change worked out at 23.9%.
On to `CC(=O)Nc1ncc(Cc2cccc(Cl)c2Cl)s1`, for which the call was inactive.
Take `Cc1ccc(S(=O)(=O)CCSc2nc(C)cc(C(F)(F)F)c2C#N)cc1`: the Potency was 16.4 µM (active) and the cell number change is -21.5%.
Regarding `O=[N+]([O-])c1ccccc1/C=N\N1CCN(c2ccccc2)CC1`, the “lipid storage change, negative = inhibition” value is -22% (inactive) and the cell number change was 0.964%.
Regarding `O=C(NCCS(=O)(=O)N1CCN(c2ccccc2)CC1)c1ccc(Br)o1`, the lipid storage change, negative = inhibition was 10.4% [at 0.0737 µM] (inactive).
As for `O=[N+]([O-])c1cccc(S(=O)(=O)N/N=C\c2ccc3c(c2)OCO3)c1`, the “lipid storage change, negative = inhibition” value is -28.7% (inactive) and the cell number change turned out to be -21.8%.
The matching figures for `COc1cc(OC)cc(C(=O)NC(=S)NNC(=O)Cc2cccs2)c1`: 14.8% (inactive) and 0.453%.
The matching figures for `CCC(C)NC(=O)NCc1ccccc1F` (stereo not drawn): -1.24% (inactive) and 2.87%.
With `O=C(COc1ccc(-c2ccccc2)cc1)NNC(=O)Nc1ccc(F)cc1F`, the outcome was inactive.
As for `COc1ccc(CN(CC2CCC(C(=O)O)CC2)C(=S)Nc2cc(C)cc(C)c2)cc1` (stereo not drawn), the molecule was classed as inactive and the cell number change amounted to -1.54%.
Turning to `COc1ccc(C(=O)Nc2ccc(C(F)(F)F)n(C)c2=O)cc1`, the “lipid storage change, negative = inhibition” value was 16.1% (inactive) and the cell number change was 6.54%.
With `O=c1[nH]c2ccccc2nc1C(Cl)c1ccccc1` (stereo not drawn), the molecule was classed as inactive and the cell number change was 23.2%.
With `Cc1ccccc1NS(=O)(=O)c1cc2c3c(c1)C(C)C(=O)N3CCC2` (stereo not drawn), the call was inactive.
For the molecule `CCOC(=O)c1nn(-c2ccc(Cl)cc2Cl)c(=N)c(C#N)c1C`, the Potency is 18.4 µM (active) and the cell number change is 4.21%.
In the case of `CC(=O)Nc1ccc(NC(=O)C(C)OC(=O)CCc2nc3ccccc3s2)cc1` (stereo not drawn), the “lipid storage change, negative = inhibition” value was -3.56% (inactive) and the cell number change was 4.88%.
The corresponding values for `CCCN(CCC)S(=O)(=O)c1ccc2c(c1)CCCN2C(C)=O` are 13.4% (inactive) and -13.4%.
For `COc1ccc(-n2cccc2/C=C2\C(=N)N3N=C(c4ccco4)SC3=NC2=O)cc1`, the “lipid storage change, negative = inhibition” value was -14.1% (inactive) and the cell number change was -5.47%.
`CN(C)c1ccc(NC(=O)C[n+]2ccccc2)cc1`: the “lipid storage change, negative = inhibition” value is 22.6% (inactive) and the cell number change was found to be 22.5%.
As to `Nc1ccc2c(c1)C/C(=C/c1ccco1)C2=O`, the call was inactive.
Take `CCc1ccc(NC(=O)CSc2nc3ccccc3nc2N2CCCCC2)cc1`: the Potency was 13 µM (active) and the cell number change was 25.4%.
Take `CN(C)CCOCCOc1ccccc1-c1ccccc1`: the “lipid storage change, negative = inhibition” value was -6.88% (inactive) and the cell number change is -9.8%.
For the molecule `CCN(CC)S(=O)(=O)c1ccc(C(=O)NCCCN=C2NS(=O)(=O)c3ccccc32)cc1`, the “lipid storage change, negative = inhibition” value is 3.19% (inactive) and the cell number change amounted to 17.2%.
On to `CCC(C)NC(=O)C(Cc1ccccc1)NS(=O)(=O)c1ccc2c(c1)CCC(=O)N2` (stereo not drawn), for which the Potency is 20.6 µM (active) and the cell number change was 1.42%.
With `CCOC(=O)C(=O)NC(C)CCc1ccccc1` (stereo not drawn), the “lipid storage change, negative = inhibition” value is -6.25% (inactive) and the cell number change came to -12.3%.
Regarding `COc1cc(C(=O)NC2CCCc3c2cnn3-c2ccccc2F)cc(OC)c1OC` (stereo not drawn), the Potency was 16.4 µM (active) and the cell number change is 22.4%.
As to `COC(=O)c1cccc(NC(=O)CN2CCN(c3ccc(OC)cc3)CC2)c1`, the “lipid storage change, negative = inhibition” value is 21.8% (inactive) and the cell number change is 6.81%.
Regarding `Cc1ccc(Nc2ccccc2)nn1`, the molecule was called inactive and the cell number change stood at 17%.
As for `COc1ccc(CC(=O)Nc2ccc(/C(C)=N\NC(=O)c3ccc(Br)o3)cc2)cc1`, the “lipid storage change, negative = inhibition” value was -18.3% (inactive) and the cell number change came to 2.49%.
On to `O=C(NCCCO)c1ccc2[nH]c3ccccc3c2c1`, for which the “lipid storage change, negative = inhibition” value was 26.1% (inactive) and the cell number change amounted to -15.6%.
The matching figures for `COCC(=O)Nc1nc(-c2ccc(-c3ccccc3)cc2)cs1`: 4.79% (inactive) and 7.77%.
As to `Cc1ccn(CC(=O)N2CCCC(N3CCN(Cc4ccc5c(c4)OCO5)CC3)C2)n1` (stereo not drawn), the “lipid storage change, negative = inhibition” value was 7.81% (inactive) and the cell number change is 8.09%.
As to `O=C(C1CCC1)N1CCCc2cc(S(=O)(=O)N3CCN(c4ccccc4)CC3)ccc21`, the Potency is 3.26 µM (active) and the cell number change is -3.36%.
As for `CCOC(=O)CNC(=O)N1CCCC(CNS(=O)(=O)c2cccs2)C1` (stereo not drawn), the “lipid storage change, negative = inhibition” value was 6.02% (inactive) and the cell number change is 11.3%.
As for `COc1ccccc1NC(=O)c1c([N+](=O)[O-])c(C(C)(C)C)nn1C`, the “lipid storage change, negative = inhibition” value was 4.27% (inactive) and the cell number change worked out at 11.1%.
In the case of `O=C(NCC1OCCCN1S(=O)(=O)c1cc(F)ccc1F)C(=O)NC1CCCCCC1` (stereo not drawn), the Potency is 4.61 µM (active) and the cell number change turned out to be 3.2%.
As for `Cc1sc2ncnc(SCC(=O)Nc3ccc(CN4CCCC4)cc3)c2c1C`, the “lipid storage change, negative = inhibition” value is -3.27% (inactive) and the cell number change turned out to be 13.1%.
In the case of `CC(C)OC(=O)/C(C#N)=C\c1cccnc1`, the “lipid storage change, negative = inhibition” value was 2.35% (inactive) and the cell number change is 5.73%.
As to `O=C1c2ccccc2C(=O)C1c1ccccn1`, the “lipid storage change, negative = inhibition” value was 1.08% (inactive) and the cell number change worked out at 7%.
As for `O=C(CN1CCC(C(=O)c2ccc(F)cc2)CC1)Nc1ccc(F)cc1`, the “lipid storage change, negative = inhibition” value was -21.6% (inactive) and the cell number change was determined as -11.2%.
With `CCc1ccc(NC(=O)CN2C(=O)CSC2=O)cc1`, the “lipid storage change, negative = inhibition” value was -5.64% (inactive) and the cell number change was -0.41%.
In the case of `Cc1ccc(CNC(=O)C2CCCN(S(=O)(=O)c3cnc[nH]3)C2)cc1` (stereo not drawn), the “lipid storage change, negative = inhibition” value is -2.15% (inactive) and the cell number change worked out at -11.5%.
On to `CC(=O)N1N=C(c2ccccc2)OC12CCCC2`, for which the “lipid storage change, negative = inhibition” value was 1.79% (inactive) and the cell number change stood at 3.13%.
Take `CC1CCN(S(=O)(=O)c2ccc(NC(=O)c3ccco3)cc2)CC1`: the Potency is 16.4 µM (active) and the cell number change is -3.17%.
Turning to `Cc1cc(C)n2nc(C(=O)Nc3ccc(S(=O)(=O)N(C)C)cc3)nc2n1`, the “lipid storage change, negative = inhibition” value was -29.8% (inactive) and the cell number change was -26.7%.
The corresponding values for `COC(=O)c1ccc(COc2cc([N+](=O)[O-])cc3cccnc23)o1` are -4.43% (inactive) and 5.31%.
As for `O=C(O)CCCN=C1NC2(CCCC2)Cc2ccccc21`, the “lipid storage change, negative = inhibition” value is 6.16% (inactive) and the cell number change is 11.6%.
For `O=C(CSc1nc2ccc(S(=O)(=O)N3CCOCC3)cc2[nH]1)N1CCOCC1`, the Potency is 18.4 µM (active) and the cell number change was 8.23%.
`CS(=O)(=O)N(CC(=O)N/N=C/c1ccco1)c1ccccc1Br`: the “lipid storage change, negative = inhibition” value was -8.18% (inactive) and the cell number change turned out to be 2.71%.
In the case of `O=C(/C(=C/c1cccc(Cl)c1)c1nc2ccccc2[nH]1)c1ccccc1`, the Potency was 9.2 µM (active) and the cell number change turned out to be -22.6%.
